# Compounds with a hit are over-represented: about 3.5% of the library has one in this group of screens.
# JMJD2E inh: qHTS Assay for Inhibitors of Human Jumonji Domain Containing 2E (JMJD2E); Lysine-specific demethylase 4E (Homo sapiens), B2RXH2; JMJD2E catalytic domain, FDH-coupled NADH fluorescence (FDH is formaldehyde dehydrogenase); Potency, µM (titrated, usually from 57.1 µM), most hits filed as inhibitors; hit rate 1.6% among 230,000; active = well fitted inhibition curve with a large enough effect, not every such curve was filed as active; inconclusive = small, poorly fitted or top-dose-only effect, or another doubt; inactive = no such curve, though single readings can be large or run the other way; also: nearly all actives have a fitted effect of over 50% in size
# Target sequence (B2RXH2 1-337 limits assumed): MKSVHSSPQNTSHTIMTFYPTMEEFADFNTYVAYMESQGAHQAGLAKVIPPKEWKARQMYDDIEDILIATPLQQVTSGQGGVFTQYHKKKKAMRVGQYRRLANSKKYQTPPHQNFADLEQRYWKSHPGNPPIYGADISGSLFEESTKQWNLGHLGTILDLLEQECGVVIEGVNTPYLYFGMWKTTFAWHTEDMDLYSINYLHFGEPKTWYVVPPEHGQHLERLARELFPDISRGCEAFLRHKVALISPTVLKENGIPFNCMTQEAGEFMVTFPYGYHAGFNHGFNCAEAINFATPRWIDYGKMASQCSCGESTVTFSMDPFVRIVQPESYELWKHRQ
# Tau fibril ThT: qHTS for Inhibitors of Tau Fibril Formation, Thioflavin T Binding; Potency, µM (titrated, usually from 57.4 µM), most hits filed as inhibitors; hit rate 2.1% among 270,000; AID 1460, 2008; recombinant tau K18 P301L, heparin-induced fibrillization, ThT fluorescence; also: nearly all actives have a fitted effect of over 55% in size
# Target sequence (P10636 561-689 P618L limits assumed): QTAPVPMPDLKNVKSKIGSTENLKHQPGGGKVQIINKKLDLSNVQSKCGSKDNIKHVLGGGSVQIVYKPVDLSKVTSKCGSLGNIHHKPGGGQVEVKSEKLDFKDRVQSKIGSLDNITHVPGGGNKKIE
#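 Using a mix of unlabeled (15 uM) and Alexa 594-labeled (0.24 uM) tau K18 P301L, heparin-triggered fibrillization over 6 hr at 37 C was scored by ThT fluorescence.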
# Tau fluor cs: Counterscreen qHTS for Inhibitors of Tau Fibril Formation, Fluorescence Polarization; tau K18 P301L Alexa594 fluorescence, heparin fibrillization; Potency, µM (series often up to 57.7 µM); hit rate 0.93% among 280,000; AID 1463, 2008; also: nearly all actives have a fitted effect of over 55% in size
#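 Human tau K18 P301L (15 uM unlabeled, 0.24 uM Alexa 594-labeled) in 100 mM sodium acetate pH 7 with 20 uM heparin, 6 hr at 37 C. ThT 30 uM added, 1 hr ambient; Alexa 594 FP and total fluorescence read at 555/632 nm.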
# TR SRC2 fluor cs: Total Fluorescence Counterscreen for Inhibitors of the Interaction of Thyroid Hormone Receptor and Steroid Receptor Coregulator 2; TRb/SRC2 Texas Red total fluorescence interference; Potency, µM (titrated, usually from 106 µM); hit rate 0.29% among 280,000; AID 1479, 2009; active = well fitted curve in either direction with a large enough effect; inconclusive = small, poorly fitted or top-dose-only effect
#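 Human TRb ligand-binding domain at 0.6 uM with 20 nM Texas Red SRC2 peptide in Tris buffer containing 1 uM T3 and 5% DMSO, incubated with compound 5 h at ambient temperature. Total fluorescence (555/632 nm) calculated as parallel + 2 × perpendicular.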
# Tau FP inhib: qHTS for Inhibitors of Tau Fibril Formation, Fluorescence Polarization. Microtubule-associated protein tau (Homo sapiens), P10636. K18 P301L tau heparin fibrillization, Alexa594 FP, 6 h. Potency, µM (doses to about 57.7 µM), hits mostly inhibitors. hit rate 0.39% among 280,000. AID 1468, 2008; also: nearly all actives have a fitted effect of over 55% in size
#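 Human K18 P301L fragment (15 uM unlabeled plus 0.24 uM Alexa 594-labeled) in 100 mM sodium acetate pH 7 with compound, aggregation induced by 20 uM heparin for 6 hr at 37 C. ThT (30 uM) added for 1 hr, then Alexa 594 FP read.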
# TRb SRC2 PPI: qHTS for Inhibitors of the Interaction of Thyroid Hormone Receptor and Steroid Receptor Coregulator 2; TRbeta-SRC2 peptide binding, fluorescence polarization; receptor liganded with 1 µM T3; Potency, µM (doses to about 106 µM), hits mostly inhibitors; hit rate 0.065% among 280,000; AID 1469, 2008; also: nearly all actives have a fitted effect of over 50% in size
#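 Binding of a 20-amino-acid Texas Red SRC2 peptide (20 nM) to TRb ligand-binding domain (0.6 uM) with agonist T3 at 1 uM was followed by fluorescence polarization after a 5 hr room-temperature incubation.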
# Hits are given with their value; i = inactive; ? = inconclusive; nt = no result shown; ! = a repeat was not active; [ ] = remark or other dose. Unless noted, calls follow the shape of the dose curve; as a rule, active = well fitted curve in the direction sought with a large enough effect; inconclusive = small, poorly fitted or top-dose-only effect, or another doubt; inactive = no such curve, though single readings can be large; an effect the other way counts as inactive or inconclusive.
SMILES,JMJD2E inh,Tau fibril ThT,Tau fluor cs,TR SRC2 fluor cs,Tau FP inhib,TRb SRC2 PPI
O=C(Nc1nc2ccc(F)cc2s1)c1nc(S(=O)(=O)Cc2ccccc2)ncc1Cl,nt,7.08µM,i,i,i,i
COc1cccc(NC(=O)Nc2ccc3nc(N4CCN(C)CC4)cc(C)c3c2)c1,nt,?,14µM[quencher],i,?,i
Cc1cc(/C=C2/C(=O)NN(c3ccccc3)C2=O)c(C)n1-c1cccc(O)c1,?,13µM,?,i,i,i
O=C(Nc1ccccc1)c1cc2c(-c3ccccc3)nn(-c3ccccc3)c2s1,nt,i,?,i,20µM,i
COc1ccc(CCNC(=O)c2csc3c2CCCC3)cc1,i,i,i,i,i,i
CCOC(=O)N1CCN(C(=O)COc2ccccc2Cl)CC1,i,i,i,i,i,i
CCc1nnc(/N=C/c2c(O)n(-c3ccc(Cl)cn3)c(=O)c3ccccc23)s1,?,i,i,i,i,i
Cc1[nH]c2ccccc2c1C(=O)COC(=O)c1ccc([N+](=O)[O-])s1,i,7.1µM,11µM[quencher],i,i,i
COc1ccccc1Nc1c2c(nc3ccc(NC(=O)/C=C/c4cccc(OC)c4OC)cc13)CCCC2,nt,14.1µM,?,i,i,i
O=C(NN1C(=O)c2ccccc2NC1c1ccc([N+](=O)[O-])o1)c1ccccc1 (configuration not stated),i,?,i,i,?,i
COc1ccc(-c2cc(C(=O)O)nc3ccc4ccccc4c23)cc1OC,?,i,i,i,i,i
CCN(CC)C(=O)c1ccc(Oc2ccc([N+](=O)[O-])cc2Cl)cc1,i,i,i,i,i,i
COCC(C)N1C(=O)Cc2c1nc(N)c1c(N)nc(N3CCN(c4ccccc4F)CC3)c(C#N)c21 (configuration not stated),i,25.1µM,?,i,?,?
CCCSc1nc2cc(OC)c(OC)cc2c(=N)n1CCCN1CCOCC1,i,i,i,i,i,i
Cc1ccc(-c2cc(C(=O)O)c3cc(Br)ccc3n2)o1,?,20µM,i,i,?,i
CC[n+]1c(/C=C/C=C/N(C(C)=O)c2ccccc2)sc2cc(OC)ccc21,?,12.6µM,3.98µM[fluorescent],?,i,?
CCO/C(=C/c1sc2ccc(OC)cc2[n+]1CCCS(=O)(=O)[O-])CC,i,i,i,i,i,i
CCc1n(CC(O)COCC2CC=CCC2)c2ccccc2[n+]1C (configuration not stated),11µM,i,i,i,i,i
CCc1nn(CC(=O)NCCN(CC)CC)c(=O)c2cc3occc3n12,nt,i,i,i,i,i
CC(=O)Nc1cccc(-c2csc(Nc3cc(C)ccn3)n2)c1,?,?,18µM[quencher],i,i,i
CCCCC(=O)NC(=S)Nc1ccc(S(=O)(=O)N2CCCC2)cc1,i,i,i,i,i,i
N#CC1=C(N)Oc2n[nH]c(-c3ccccc3)c2C1c1cccnc1 (configuration not stated),i,?,i,i,i,i
Cc1nc2ncccn2c1-c1csc(Nc2ccc(O)cc2)n1,?,10µM,?,i,i,i
CC1=Nc2cc(C(=O)NCC3CCCO3)ccc2Sc2ccc(Br)cc21 (configuration not stated),i,i,i,i,i,i
CCN(CC)S(=O)(=O)c1cccc(NC(=O)C2SC(=Nc3ccc(C)cc3C)C(C(=O)NCC3CCCO3)=C2N)c1 (configuration not stated),i,i,13µM[quencher],i,?,i
SMILES,JMJD2E inh,Tau fibril ThT,Tau fluor cs,TR SRC2 fluor cs,Tau FP inhib,TRb SRC2 PPI
CCn1c(SCC(=O)N/N=C/c2c[nH]c3ccccc23)nnc1-c1ccc(C(C)(C)C)cc1,i,?,17.8µM[quencher],i,i,i
COc1ccc(C2=C(C)C(N3CCC(C(=O)Nc4ccccc4F)CC3)=NS2(=O)=O)cc1,nt,i,i,i,i,i
Cc1c(Cl)cccc1N=Cc1ccc([N+](=O)[O-])s1,22.4µM,?,i,i,i,i
Cc1cc(N2CCN(C)CC2)nc2ccc(NC(=S)NCc3cccs3)cc12,?,?,?,i,i,i
COc1ccccc1C(=O)Nc1ccc(CN2CCCCC2)cc1,i,i,i,i,i,i
S=C(Nc1ccc2nsnc2c1)N1CCCCC1,11µM,?,i,i,?,i
CC[n+]1c(/C=C(\C)OC)sc2ccccc21,?,?,i,i,i,i
O=C(NN1C(=O)c2ccccc2NC1c1ccc([N+](=O)[O-])o1)c1ccc([N+](=O)[O-])cc1 (configuration not stated),i,3.16µM,?,i,?,i
COC(=O)c1ccc(NC(=O)NC(C)c2c(-n3cccc3)sc(C)c2C)cc1 (configuration not stated),nt,i,?,i,18µM,i
O=C(CCNC(=O)c1ccc(Br)o1)NC1CCCC1,i,i,i,i,i,i
N#CC1=C(N)SC(N)=C(C#N)C1c1ccc(C(F)(F)F)cc1,12.6µM,i,i,i,i,i
CSc1ccccc1NC(=O)COc1ccccc1C,i,?,i,i,i,i
COc1ccc(CN2C(=O)/C(=C/c3ccc(-c4ccc(Cl)c(C(=O)O)c4)o3)SC2=S)cc1,i,?,i,i,i,i
COc1ccc(C2=CC3=C(Br)C(=O)C(C)(OC(=O)c4ccco4)C(=O)C3=CO2)cc1 (configuration not stated),i,16µM,?,i,?,i
Cc1cc(C)nc(NC(=O)CCCC(=O)O)c1,i,i,i,i,i,i
Cc1cccc(C2c3[nH]c4ccccc4c3CCN2C(=O)c2cn(C)c3ccccc3c2=O)n1 (configuration not stated),i,i,i,i,i,i
Cc1[nH]nc(-c2ccc(O)cc2O)c1Oc1ccccc1,i,i,14µM[quencher],i,i,i
COc1ccccc1N1CCN(S(=O)(=O)c2ccc3c4c(cccc24)C(=O)N3C)CC1,i,i,i,i,i,i
Cc1cc(NS(=O)(=O)c2ccc(NC(=O)CSc3nc4sc(C)c(C)c4c(=O)[nH]3)cc2)no1,i,?,i,i,i,i
COc1ccc(-c2nc(/C=C3\C(C)=Nc4ccccc43)c(O)o2)cc1,?,4µM,8.9µM[quencher],i,?,i
Cc1cc(C)n(-c2nc(N(c3ccccc3)c3ccccc3)nc(-n3nc(C)cc3C)n2)n1,i,20µM,i,i,?,i
COc1ccc(-c2noc(-c3ccc(C)cc3Cl)n2)cc1OC,nt,i,i,0.126µM[quencher],i,i
O=C1CN(C(=O)CNCc2ccccc2)c2ccccc2N1,?,i,i,i,i,i
CCCC(c1nnnn1CCc1ccccc1)N1CCN(C(=O)c2ccco2)CC1 (configuration not stated),i,i,i,i,i,i
